Here are results for 21 compounds from PubChem BioAssay (Tox21).

Structures are written as SMILES. Inconclusive results are not listed. A number with no mark means an inactive call. Activity calls are given as the source filed them. The call rests on the fitted dose curve; in most records, active means well fitted inhibition curve with a large enough effect in the repeat runs; inconclusive means weak or mixed curves; inactive means no such curve, though single readings can be large or run the other way.
On the % scale 0 is the no-effect control and ±100 the full control effect; potency means the concentration at half of the fitted maximal effect.

Cytochrome P450 2C9 (Homo sapiens), sequence (P11712 whole entry, looked up): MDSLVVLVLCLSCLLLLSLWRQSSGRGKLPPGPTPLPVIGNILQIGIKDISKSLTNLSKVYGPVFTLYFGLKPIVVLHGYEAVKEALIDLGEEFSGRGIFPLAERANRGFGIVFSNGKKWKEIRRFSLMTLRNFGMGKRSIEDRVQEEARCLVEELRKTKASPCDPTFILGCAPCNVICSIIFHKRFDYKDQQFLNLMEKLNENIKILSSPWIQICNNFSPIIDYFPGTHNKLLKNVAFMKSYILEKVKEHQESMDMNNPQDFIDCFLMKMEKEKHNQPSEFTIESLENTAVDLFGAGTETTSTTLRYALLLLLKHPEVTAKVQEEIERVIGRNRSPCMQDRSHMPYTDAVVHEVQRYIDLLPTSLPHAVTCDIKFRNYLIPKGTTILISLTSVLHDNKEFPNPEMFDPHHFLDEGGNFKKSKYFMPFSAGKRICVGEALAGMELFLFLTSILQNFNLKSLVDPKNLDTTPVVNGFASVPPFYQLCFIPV

The target of the test is Cytochrome P450 2C9 (Homo sapiens) (UniProt P11712). Put plainly: Cytochrome P450 Family 2 Subfamily C Member 9 (CYP2C9) small molecule antagonists: luciferase reporter qHTS assay (AID 1671198). Further: nearly all actives have a fitted effect of over 50% in size. The settings on record: P450-Glo CYP2C9 enzyme assay, luciferin luminescence; series mostly up to 115 µM; activity change, negative = inhibition: at the top concentration. The essentials:
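P450-Glo proluciferin substrate with CYP2C9 enzyme; 10 min RT preincubation, then NADPH regeneration 1 h at 37C; luciferin detection reagent 20 min RT, luminescence in relative luminescence units.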
As for `CC1(C)SC(C)(C)SC(C)(C)S1`, the “activity change, negative = inhibition” value is -14.5%.

`COc1cc(C(=O)N2CCOCC2)cc(OC)c1OC`: the “activity change, negative = inhibition” value is -8.61% [at 53 µM].

For the compound `O=C(O)c1ccc[n+]([O-])c1`, the “activity change, negative = inhibition” value was 8.74% [at 53 µM].

Turning to `Fc1ccccc1-c1ccccc1`, the “activity change, negative = inhibition” value was -2.26%.

In the case of `COc1ccc2cc(C=O)ccc2c1`, the Potency was 17.4 µM (active).

In the case of `O=c1[nH]c(=O)n([C@H]2O[C@H](CO)[C@@H](O)[C@@H]2O)cc1/C=C\Br`, the “activity change, negative = inhibition” value is -1.16% [at 53 µM].

Consider `NCC[C@H](O)C(=O)N[C@@H]1C[C@H](N)[C@@H](O[C@H]2O[C@H](CN)[C@@H](O)[C@H](O)[C@H]2O)[C@H](O)[C@H]1O[C@H]1O[C@H](CO)[C@@H](O)[C@H](N)[C@H]1O`, for which the activity change, negative = inhibition was 0.45% [at 0.435 µM].

`CCC(=O)/C=C/c1ccc(OC)cc1`: the Potency was 39.9 µM (active).

On to `Cc1c(C)n(CCN(C)C)c2ccc(C(=O)OCCN(C)C)cc12`, for which the “activity change, negative = inhibition” value is -2.06% [at 53 µM].

For the compound `O=c1[nH]c2ccccc2c(=O)n1CCCl`, the “activity change, negative = inhibition” value is -6.58% [at 53 µM].

In the case of `C=C(C)[C@@H]1CCC2=CC(=O)C[C@@H](C)[C@]2(C)C1`, the Potency is 39.9 µM (active).

Take `C[N+](C)(C)CC[N+]1(C)Cc2c(Cl)c(Cl)c(Cl)c(Cl)c2C1`: the “activity change, negative = inhibition” value was -0.369% [at 53 µM].

In the case of `CCCC(C)C(=O)O` (stereo unspecified), the Potency is 54.1 µM (active).

For the compound `COc1cc(C)cc(O)c1`, the “activity change, negative = inhibition” value was -13%.

In the case of `CC(C)CCOC(=O)CC(C)C`, the “activity change, negative = inhibition” value was -5.45%.

Take `C=CC(=O)OCCCCCC`: the “activity change, negative = inhibition” value was -7.59%.

For `OC1OC[C@@H](O)[C@H](O)[C@H]1O` (stereo partly specified), the “activity change, negative = inhibition” value is -1.72%.

Consider `C#CC(C)(O)CC(C)C` (stereo unspecified), for which the “activity change, negative = inhibition” value is -16.6%.

As for `CCCCCCOC(=O)CC(CC(=O)OCCCCCC)(OC(=O)CCC)C(=O)OCCCCCC`, the Potency is 31.7 µM (active).

`CNc1ncnc2nc[nH]c12`: the “activity change, negative = inhibition” value is 9.67%.

With `CC(=O)N[C@@H](CCC(N)=O)C(=O)O`, the “activity change, negative = inhibition” value was 8.87% [at 53 µM].
